Results from PubChem BioAssay AID720650 (Broad Institute, 2013).
A number with no mark means an inactive call. Active and inactive are the calls of the source. How the calls were made is not given here.

Experiment: Biochemical counterscreen for C difficile toxins, absence of UDPG, inhibitor dose response (AID 720650)
Settings: series mostly up to 19.5 µM

SMILES | AC50
CC(=O)Nc1ccc(NC(=O)Cc2ccc(S(=O)(=O)N3CCCCC3)cc2)cc1 | inactive
COc1ccc(S(=O)(=O)N2CCC[C@H]2C(=O)N2CCC[C@H]2C(=O)NCc2ccncc2)cc1C | inactive
CN(C)c1ccc(NC(=O)/C=C/c2c(Cl)cccc2Cl)cc1 | inactive
Cc1cc(C(=O)CSc2nc(N)cc(=O)[nH]2)c(C)n1CC1CCCO1 (centres undefined) | inactive
Nc1ccc(OC(=O)Nc2ccc(O)cc2)cc1 | 18.9 µM (active)
Cc1ccc(-c2cc(C(=O)OC3CCOC3=O)c3ccccc3n2)c(C)c1 (centres undefined) | inactive
C=CCn1c(C)cc(C(=O)COC(=O)CCc2cc(OC)c(OC)c(OC)c2)c1C | inactive
NC(=O)NN=C1CC2CC1C1C=CCC21 (centres undefined) | inactive
COc1ccc(/C=C2\CCCCC2=O)cc1 | inactive
O=C(CSc1ccc2nnc(-c3ccc(F)cc3)n2n1)N1CCOCC1 | inactive
COC(=O)CN1C(C)=Nc2ccc(Br)cc2C1c1ccccc1 (centres undefined) | inactive
COc1ccc(-c2cnc3c(c2)C(=O)N([C@@H](C)CO)C[C@H](C)[C@H](CN(C)C(=O)C2CCCCC2)O3)cc1 | inactive
CCOc1ccc(S(=O)(=O)NCc2ccccc2Cl)cc1C(N)=O | > 39 µM
COc1cccc(-n2c(SCC(=O)N3CCOCC3)nnc2-c2c[nH]c3ccccc23)c1 | inactive
O=C(CSc1ccccc1)Nc1cc(S(=O)(=O)N2CCOCC2)ccc1N1CCOCC1 | inactive
CCCCn1c(N)c(N(CCOC)C(=O)CSc2nnc(-c3ccco3)n2CC)c(=O)[nH]c1=O | inactive
CC(=O)N1CC[C@@H]2[C@@H](CO)N(C)c3ccc(-c4ccccc4)cc3[C@@H]21 | 7.4 µM (active)
COc1cc(/C=N/NC(=O)c2nnn(-c3nonc3N)c2C(C)C)ccc1O | inactive
CCOC(=O)c1nnn(-c2nonc2N)c1-c1ccc(F)cc1 | inactive
O=c1c2ccccc2nc(/C=C/c2ccc(O)cc2)n1-c1ccccc1O | > 39 µM

SMILES | AC50
CCn1c(SCC(=O)OC)nnc1-c1ccccc1 | inactive
O=C(N/C(=C\c1ccc(O)cc1)C(=O)N1CCCCC1)c1ccccc1 | inactive
Cc1ccc(S(=O)(=O)Oc2cccc(/C=N/Nc3ccc(C(=O)O)cc3)c2)cc1 | > 39 µM
COc1ccc(C(=O)Nc2ccc3c(c2)C(=O)N(C)[C@@H]2CC[C@H](CC(=O)NCC4CC4)O[C@H]2CO3)cc1 | inactive
O=C1OCC/C1=C\c1ccc(O)cc1 | 9.75 µM (active)
CCc1ccc(NC(=O)c2cc(C)on2)cc1 | inactive
O=C(C[C@H]1CC[C@H]2[C@@H](COC[C@@H](O)CN2Cc2ccccc2)O1)NCCc1ccccc1 | inactive
CC1=C(C(=O)OCC2CCCO2)C(c2coc3ccccc3c2=O)C2=C(CCCC2=O)N1 (centres undefined) | inactive
CCOC(=O)c1sc2nc(OCCN3CCOCC3)cc(C)c2c1N | inactive
Cc1ccn(CCC(=O)NC2CC(C)(C)Cc3c2cnn3-c2ccccc2C)n1 (centres undefined) | inactive
S=C(c1cn(Cc2ccccc2)c2ccccc12)N1CCOCC1 | inactive
O=S(=O)(Cc1cccc(F)c1)c1c[nH]c2ccccc12 | > 39 µM
N/C(=N\N=C\c1ccc(O)cc1)c1nonc1N | 5.49 µM (active)
Nc1c(Cl)ncnc1NCCc1ccc(O)cc1 | 18.6 µM (active)
CC(=O)N/C(=C\c1ccccc1)C(=O)Nc1ccc(O)cc1 | 17 µM (active)
FC(F)(F)c1cc(Cl)c2nc(-c3ccccc3)c(Cc3ccsc3)n2c1 | inactive
CC(C)Cc1[nH]c(=O)c(C#N)c2c1CCCC2 | inactive
CCC(C)NC(=O)CSc1nc2cc(S(=O)(=O)N3CCOCC3)ccc2n1CC (centres undefined) | inactive
CCN1CCN(S(=O)(=O)c2ccc3[nH]c(=O)oc3c2)CC1 | inactive
